In the library only some 3.7% were active in any assay of this set; here they are far more common.
Nrf2 block – Nrf2 pathway inhibition. Potency, µM (doses to about 46 µM), hits mostly inhibitors. AID 504444. A549 ARE-Fluc reporter, luciferase luminescence, 18-24 h. actives 2.1% (n = 360,000); also: nearly all actives have a fitted effect of over 60% in size
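Cells were seeded and rested 2 h, then exposed to compounds for 18-24 h. CellTiter-Fluor was read first as a viability measure. BugLite was added 15 min before the final luminescent read of ARE-luciferase activity in A549 cells.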
Nrf2 ARE act – activators of Nrf2 (ARE) signaling. AREc32 ARE-luciferase reporter (MCF7-derived line), luminescence, 24 h. Potency, µM (top dose mostly 46.1 µM), hits mostly activators. actives 0.31% (n = 410,000). AID 624171; also: nearly all actives have a fitted effect of over 65% in size
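AREc32 cells carrying an ARE-driven firefly luciferase reporter were seeded at 1000 cells/well in OPTI-MEM with 5% FBS, then exposed to compound for 24 hr at 37 deg C. Luminescence was read with Steady-Glo after 30 min at RT.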
ELG1 repair inh – inhibitors of ELG1-dependent DNA repair in HEK293T cells; actives 2.3% (n = 330,000); AID 504467; Potency, µM (top dose mostly 46.1 µM), usual class: inhibitors; HEK293T ELG1-luciferase reporter, luminescence, 16 h; DNA damage induced by 5-fluorouridine; also: nearly all actives have a fitted effect of over 55% in size
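Cells (2,000 per well) received 5-fluorouridine plus test compound or DMSO and were incubated 16 hr at 37 °C, 5% CO2. Luciferase activity was read by luminescence 30 min after ONE-Glo addition; signal suppression marked inhibition of damage-induced ELG1 function.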
A549 viability – A549 cytotoxicity, counter-screen for Nrf2 inhibitors | A549 ARE-Fluc cells, CellTiter-Fluor viability, 18-24 h | Potency, µM (doses to about 46 µM), actives largely listed as inhibitors | actives 0.16% (n = 390,000) | AID 504648
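Cytotoxicity counterscreen: CellTiter-Fluor fluorescence was measured in A549 ARE_Fluc cells after 18-24 h of compound exposure in a concentration series. The subsequent BugLite luminescent read reports ARE-luciferase activity.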
Numbers stand for hits; - = inactive; ? = inconclusive; . = no result given; [ ] = another dose, or the depositor's remark. Calls follow the shape of the dose curve; as a rule, active = well fitted curve in the direction sought with a large enough effect; inconclusive = small, poorly fitted or top-dose-only effect, or another doubt; inactive = no such curve, though single readings can be large; an effect the other way counts as inactive or inconclusive.

SMILES	Nrf2 block	Nrf2 ARE act	ELG1 repair inh	A549 viability
Cc1ccc(C(=O)N/C(=C\c2ccccc2)C(=O)NCc2cccnc2)cc1	-	-	-	-
Cc1nc([N+](=O)[O-])c(Br)n1Cc1ccccc1	?	10µM	?	-
Cc1cc(C)n(CC(=O)N2CCCC(C(=O)c3cccc(OC(C)C)c3)C2)n1 (configuration not stated)	-	-	-	-
CCOC(=O)c1cnc(-n2nc(C)cc2C)nc1Nc1ccc(N(C)C)cc1	-	-	15µM	-
CCC(C(=O)NC1CCCCC1)N(Cc1cccs1)C(=O)CCC(=O)Nc1cc(C)on1 (configuration not stated)	8.2µM	-	?	-
O=C(Nc1cccnc1)c1ccc(CN2CCc3ccccc3C2)cc1	13µM	-	8.2µM	-
O=C1CC(C(=O)Nc2ccc(F)cc2)S/C(=N\N=C\c2ccco2)N1 (configuration not stated)	-	11µM	-	-
CC1=C(C#N)C(c2cccnc2)C2=C(N1)c1ccccc1C2=O (configuration not stated)	-	-	?	-
Cc1nn(C)c(C)c1NS(=O)(=O)c1c(C)n[nH]c1C	-	-	?	-
COc1ccc(-c2cc3ccccc3oc2=O)cc1NC(=O)c1ccc([N+](=O)[O-])o1	?	6.3µM	-	-
COc1ccccc1CNC(=O)c1oc2c(c1C)-c1nn(Cc3ccc(Cl)cc3)cc1CC2	-	-	.	-
COc1ccc(CCNC(=O)c2ccc(CNS(=O)(=O)c3cccc(Cl)c3)cc2)cc1OC	-	-	23µM	-
COc1ccc(C2(C)NC(=O)NC2=O)cc1OC (configuration not stated)	-	-	-	-
CCOc1ccc(CCNC(=O)CCc2c(C)nc3cc(-c4ccccc4OC)nn3c2C)cc1	15µM	-	.	-
Cc1cc(C)nc(-n2nc(C)cc2NC(=O)CN2CCc3ccccc3C2)n1	-	-	3.66µM	-
O=C(CSc1ccccc1)Nc1ccc(Cl)c(S(=O)(=O)N2CCOCC2)c1	23µM	-	13µM	-
COc1ccc(CNS(=O)(=O)NCc2ccc(C)cc2)cc1OC	?	-	21µM	-
CN(CC(=O)Nc1cccc(F)c1)C(=O)c1ccc(N2CCCCC2)c([N+](=O)[O-])c1	?	-	-	-
Cc1cc2c(s1)c1cnn(Cc3ccc(F)c(C)c3)c(=O)c1n2C	-	.	.	-
CC(=O)NS(=O)(=O)c1ccc(N=c2ssc3c2-c2ccc(C)cc2NC3(C)C)cc1	-	-	-	?
C[C@H](NC(=O)[C@H]1N2C(=O)c3ccccc3C2SC1(C)C)C(=O)NCC1CCCO1 (some centres not stated)	-	-	-	-
O=C(Nc1ccc(Cc2ccncc2)cc1)c1ccc([N+](=O)[O-])o1	-	?	-	-
COc1ccc(NC(=O)CNC(=O)C23CC4CC(CC(C4)C2)C3)c(OC)c1	-	-	-	-
O=C(Nc1nnc(-c2cccs2)o1)c1ccc(S(=O)(=O)N2CCOCC2)cc1	?	-	20.6µM	-
COc1ccc(C(=O)OCc2c(F)cccc2Cl)cc1S(=O)(=O)N1CCOCC1	-	-	?	-
SMILES	Nrf2 block	Nrf2 ARE act	ELG1 repair inh	A549 viability
CCn1nc(C)cc1C(=O)OCC(=O)c1ccc(Cl)cc1	18.4µM	-	-	-
COc1cc(C(=O)Nc2cccc(-c3cn4cccnc4n3)c2)cc(OC)c1OC	-	-	?	-
COc1cc(/C=C(\C#N)c2ccccn2)cc(OC)c1O	-	12.6µM	-	-
COC(CNC(=O)c1ccc2nc(-c3ccccc3)c(-c3ccccc3)nc2c1)OC	16µM	-	?	-
COc1ccc(COC(=O)c2ccc(C)c(S(=O)(=O)N3CCOCC3)c2)cc1F	-	-	18.3µM	-
CCOc1ccccc1C(=O)NCC(c1ccc(N(C)C)cc1)N1CCc2ccccc21 (configuration not stated)	.	-	.	-
CCOc1ccc(OCCN2C(=O)c3ccccc3C2=O)cc1	?	-	8.2µM	-
COc1ccc(NC(=O)CN(C)C(=O)c2cccc(S(=O)(=O)N3CCN(Cc4ccccc4)CC3)c2)cc1	?	-	-	-
